# In the library only some 12% were active in any assay of this set; here they are far more common.
# AMA1 RON2 block: qHTS for Inhibitors of AMA1-RON; Towards Development of Antimalarial Drug Lead: Primary Screen; Plasmodium falciparum AMA1 (3D7) - RON2 peptide interaction; AlphaScreen AMA1-biotinylated RON2 peptide binding; Potency, µM (titrated, usually from 58.2 µM), for the others: top-dose activity change, negative = inhibition, hits mostly inhibitors; hit rate 0.2% among 360,000; AID 720542, 2013;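 further: 0% = vehicle wells and -100% = peptide control; nearly all actives have a fitted effect of over 45% in size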
#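 AMA1 (3D7) with his tag at 25 nM final met compounds first, then biotinylated RON2 peptide at 25 nM; detection used donor plus acceptor beads, 10 µg/mL apiece, read by AlphaScreen after 30 min at room temperature.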
# Pf growth 48h: Primary qHTS for delayed death inhibitors of the malarial parasite plastid, 48 hour incubation | P. falciparum luciferase growth in erythrocytes, 48 h | hit rate 5.9% among 310,000 | AID 504832, 2011 | Potency, µM (top dose mostly 28.7 µM), inactives show at the highest dose activity change, negative = inhibition, usual class: inhibitors; further: on the % scale 0 is the no-effect control and ±100 the full control effect
#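 Luciferase-expressing P. falciparum in infected erythrocytes (2% hematocrit, 0.1% parasitemia final) in RPMI 1640/0.5% Albumax were exposed to compound for 48 hours at 37 C, 5% CO2; growth read as luminescence.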
# SARS PLpro yeast: qHTS of Yeast-based Assay for SARS-CoV PLP; S. cerevisiae expressing SARS-CoV PLpro, growth rescue; Potency, µM (titrated, usually from 32.9 µM), without a hit: at the highest dose activity, positive = growth rescue, most hits filed as activators; hit rate 0.19% among 330,000; AID 485353, 2010; calls by dose curve; further: 0% is about no effect; nearly all actives have a fitted effect of over 55% in size
# HCV inh: qHTS Assay for Inhibitors of Hepatitis C Virus (HCV) | Huh7.5.1 HCVcc-Cre infection, luciferase reporter, 44 h | Potency, µM (series often up to 41.8 µM), for the others: top-dose activity change, negative = inhibition, hits mostly inhibitors | hit rate 3.4% among 340,000 | AID 651820, 2012; further: on the % scale 0 is the no-effect control and ±100 the full control effect
#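 1,000 cells/well; 4 h culture; + compound; + HCVcc-Cre (~0.5 moi); 44 h; luciferase substrate, RT 15 min; read 15 sec.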
# Pf growth 96h: Primary qHTS for delayed death inhibitors of the malarial parasite plastid, 96 hour incubation. P. falciparum luciferase reporter growth, 96 h. hit rate 6.9% among 320,000. Potency, µM (titrated, usually from 28.7 µM), for inactives: at the top dose activity change, negative = inhibition, actives largely listed as inhibitors. AID 504834, 2011; further: on the % scale 0 is the no-effect control and ±100 the full control effect
#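 Luminescence readout: decreased luciferase signal marks inhibited growth of reporter-expressing P. falciparum in infected red cells (2% hematocrit, 0.05% parasitemia final), exposed to compound two generations (96 h, 37 C, 5% CO2).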
# NS1 function inh: qHTS Assay for Inhibitors of Influenza NS1 Protein Function. Potency, µM (titrated, usually from 46.1 µM), for inactives: at the highest dose activity, positive = more growth. hit rate 0.4% among 270,000. AID 2326, 2010; calls by dose curve; further: actives are rising curves; nearly all actives have a fitted effect of over 50% in size
#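 Recovery from NS1-induced slow growth read by OD600 in budding yeast switched to galactose assay medium (pH 6.0, -URA) at 1:100 dilution. Compound 23 nl per well; the matching strain lacking NS1 serves as control.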
# The depositor's hits bear a star; ? = inconclusive; nt = no result shown; [ ] = remark or other dose. Unless noted, the call rests on the fitted dose curve; in most records, active means well fitted curve in the direction sought with a large enough effect; inconclusive means small, poorly fitted or top-dose-only effect, or another doubt; inactive means no such curve, though single readings can be large; an effect the other way counts as inactive or inconclusive. Potency means the concentration at half of the fitted maximal effect.
SMILES,AMA1 RON2 block,Pf growth 48h,SARS PLpro yeast,HCV inh,Pf growth 96h,NS1 function inh
Cn1c2ccccc2c2cc(/C=N/NC(=O)c3cc(O)cc(O)c3)ccc21,-14%,?,?,0%,?,-42%
COc1cc2c(c(OC)c1OC)-c1ccc(SC)c(=O)cc1C(NC=O)CC2 (stereo unspecified),1%,nt,nt,-40%,nt,nt
CCOC(=O)N1CCN(C(=O)CSc2ccc(-c3ccccc3OC)nn2)CC1,0%,?,2%,?,4.7µM*,nt
CCOC(=O)CSc1nc2sc3c(c2c(=O)n1C1CCCCC1)CCN(C)C3,-16%,1.5µM*,-23%,?,?,25%
CCN(c1cccc(C)c1)S(=O)(=O)c1csc(C(N)=O)c1,3%,-11%[0.00184 µM],2%,4%,9%,-1%
COc1cc(CNCCc2ccc(S(N)(=O)=O)cc2)ccc1OCC(=O)N1CCCCC1,-1%,5%,-8%,-2%,4.1µM*,-1%
CC(=O)Nc1cccc(NC(=O)CS(=O)(=O)c2cn(CC(=O)N(C(C)C)C(C)C)c3ccccc23)c1,-2%,?,1%,0%,12µM*,16%
CC(=O)N=c1sc2cc(C)ccc2n1C,0%,82%,-2%,10%,9.3µM*,-11%
Nc1nnc(-c2cc3c(ccc4ccccc43)oc2=O)s1,nt,12%,-1%,nt,27%,nt
Cc1cc(C)c(S(=O)(=O)NCCCn2ccnc2)cc1C,?,9%,-1%,-13%,13%,-7%
COCOCCn1cc(CN2CCS(=O)(=O)N(Cc3ccc(-c4cccc(CO)c4)cc3)C(C)C2=O)nn1 (stereo unspecified),-5%,nt,nt,nt,nt,nt
COC(=O)[C@@]1(Cc2ccc(OC)cc2)[C@H]2c3cc(C(=O)N4CCCC4)n(CCO)c3C[C@H]2CN1C(=O)c1ccccc1,-2%,?,10%,2%[8.37 µM],4.7µM*,-29%
CN(/N=C/c1cc(Cl)cc(Cl)c1O)c1c(Cl)cccc1[N+](=O)[O-],?,-37%,0%,-28%,-32%,4%
COc1ccccc1-n1nnnc1SC(C)C(=O)NC1CCCC1 (stereo unspecified),6%,-22%,3%,3%,21%,nt
COc1cc(F)ccc1CN1CCC(C(=O)Nc2ccc(Oc3ccccc3)nc2)CC1,-4%,?,22%,10µM*,17%,-6%
COc1ccc(-c2nn(-c3ccccc3)cc2/C=N/NC(=O)c2cccc(S(=O)(=O)Nc3ccccc3Cl)c2)cc1,44%,9.3µM*,9%,?,2.9µM*,?
CCOC(=O)c1c(C)[nH]c(C(=O)COC(=O)/C=C/c2ccc(OCC#N)c(OC)c2)c1C,-7%,-4%,1%,20%,-20%[5.75 µM],nt
CC1CCC2(CC1)NC(=O)N(CC(=O)N1CCN(S(=O)(=O)c3ccccc3)CC1)C2=O (stereo unspecified),19%,3%,2%,15%,-4%,-3%
Cc1ccc(S(=O)(=O)N2[C@@H](c3ccccc3F)C(C(=O)O)=CC[C@H]2c2cccs2)cc1,-3%,-17%,0%,19%,?,nt
CCOC(=O)C1CCCN(C(=O)c2cn(CC)c3ccc(S(=O)(=O)N4CCCC4)cc3c2=O)C1 (stereo unspecified),8%,12µM*,-4%,-1%,nt,0%
CCN(CC1COc2ccccc2O1)C(=S)NCCCN(C)C (stereo unspecified),-5%,91%,1%,-23%,10µM*,nt
Cc1cc(/C=N/n2cnnc2)c(C)n1-c1ccc(Cl)cc1,-13%,-3%,-10%,10%,43%,-6%
CCOc1ccc(NC(=O)CNc2cccc(S(=O)(=O)N3CCCCCC3)c2)cc1OCC,-1%,nt,4%,11µM*,nt,nt
COc1ccc(-c2cc(C(F)(F)F)nc(S(=O)(=O)CCCC(=O)Nc3cc(C)on3)n2)cc1OC,3%,?,1%,?,?,nt
